Results on 26 compounds are retold here after PubChem BioAssay (Tox21).

The target of experiment [1] is Estrogen receptor beta (Homo sapiens) (UniProt Q92731). The experiment in a line: qHTS assay to identify small molecule agonists of the estrogen receptor beta (ER-beta) signaling pathway (AID 1259377; active = well fitted activation curve with a large enough effect in the signal ratio in the repeat runs, not every such curve was filed as active; the % refers to the signal ratio). In outline: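 Screening used GripTite ER-beta-UAS-bla cells held in 2% charcoal-stripped FBS medium. After overnight (16 hr) compound incubation at 37C, beta-lactamase activity was detected with a FRET substrate by fluorescence.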
(qHTS replaces the single test concentration by a dilution series.)

Experiment [2] can be described thus: qHTS assay to identify small molecule agonists of the androgen receptor (AR) signaling pathway in the presence of an antagonist - cell viability counter screen (AID 1259379). Also: nearly all actives have a fitted effect of over 25% in size. Also: potency is read from the fitted curve at half-maximal effect. The essentials:
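Seed MDA-kb2 at 3,000 cells/well; incubate 5 hr, 37C, 0% CO2. Add nilutamide to 3.0uM final, then pin compounds at 15 concentrations. Incubate 16 hr. Add CellTiter-Fluor at 15 hr, read fluorescence after 1 hr.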

A short description of experiment [3]: qHTS assay to identify small molecule agonists of the estrogen receptor beta (ER-beta) signaling pathway - cell viability counter screen (AID 1259380). Also: nearly all actives have a fitted effect of over 30% in size. Also: potency is read from the fitted curve at half-maximal effect. The essentials: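 CellTiter-Glo read, 30 min RT, same wells as bla assay; cells ER-beta-UAS-bla HEK293T; 16 hr compound, 37C; medium 2% charcoal-stripped FBS.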
The nature of experiment [4]: qHTS assay to identify small molecule antagonists of the estrogen receptor beta (ER-beta) signaling pathway - cell viability counter screen (AID 1259382). Also: nearly all actives have a fitted effect of over 55% in size. Also: potency is read from the fitted curve at half-maximal effect. In outline: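 In this multiplexed counter screen, cells were seeded at 2,000 per well in medium with 2% charcoal-stripped FBS and incubated 6 hr before compound and 1nM final E2 were added. Sixteen hours later, ATP-based luminescence reported viability.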

The target in experiment [5] is Estrogen receptor (Homo sapiens) (UniProt P03372). The experiment in a line: qHTS assay to identify small molecule agonists of the estrogen receptor alpha (ER-alpha) signaling pathway in the presence of an antagonist (AID 1259383; calls by dose curve; also: nearly all actives have a fitted effect of over 15% in size; also: potency is read from the fitted curve at half-maximal effect; as to activation: top concentration of the series differs between compounds). The essentials:
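Stably transfected VM7Luc4E2 reporter cells, kept 5 days in charcoal-stripped serum, received ICI-182,780 at 10.0nM final before compound addition. Following 22hr incubation at 37C and 5% CO2, luciferase signal was read by luminescence.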

The nature of experiment [6]: qHTS assay to identify small molecule agonists or antagonists of the thyroid stimulating hormone receptor (TSHR) signaling pathway - wild type cell line counter screen (AID 1259384; calls by dose curve). In outline:
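Counter screen in untransfected Hek293: compounds (15-point titration, triplicate) plus phosphodiesterase inhibitor Ro20-1724 added after 18 h plating; 30 min RT. Intracellular cAMP via competitive d2/cryptate immunoassay, 1 h incubation.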

Experiment [7] addresses Thyrotropin receptor (Homo sapiens) (UniProt P16473). The experiment in a line: qHTS assay to identify small molecule antagonists of the thyroid stimulating hormone receptor (TSHR) signaling pathway (AID 1259385; calls by dose curve; also: nearly all actives have a fitted effect of over 20% in size; also: potency is read from the fitted curve at half-maximal effect). The essentials: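 Antagonist mode: compound-treated TSHR-expressing HEK293 cells were stimulated with 1.5 ng/mL TSH (final) in presence of Ro20-1724 for 30 min at RT. HTRF cAMP detection after 1 h; each compound tested at 15 concentrations, triplicate.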

The nature of experiment [8]: qHTS assay to identify small molecule agonists of the estrogen receptor alpha (ER-alpha) signaling pathway in the presence of an antagonist - cell viability counter screen (AID 1259386).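 Also: cells exposed to compounds for 22 h at 37 °C before the viability read; nearly all actives have a fitted effect of over 30% in size.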 Also: potency is read from the fitted curve at half-maximal effect. In outline: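 Viability counter screen using VM7Luc4E2 (full-length ER-alpha, four ERE-luciferase). The cells were treated with compounds alongside ICI-182,780 10.0nM for 22hr, and live-cell protease fluorescence was quantified with CellTiter-Fluor.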

The target in experiment [9] is Androgen receptor (Homo sapiens) (UniProt P10275). The experiment in a line: qHTS assay to identify small molecule agonists of the androgen receptor (AR) signaling pathway in the presence of an antagonist (AID 1259381; calls by dose curve; also: nearly all actives have a fitted effect of over 15% in size). The essentials: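 Test compounds at 15 concentrations were incubated for 16hr with MDA-kb2 reporter cells in presence of 3.0uM nilutamide (final). Signal: ONE-Glo luciferase luminescence.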

Where “and” joins values, the source holds several entries; their conditions need not be identical. Equal values may be shown once. Results filed as inconclusive are left out. Some compounds were tested as several samples or in several runs, with calls that do not always agree. Calls of active or inactive are those of the source. Unless noted, calls follow the shape of the dose curve; as a rule, active = well fitted curve in the direction sought with a large enough effect in the repeat runs; inconclusive = weak or mixed curves; inactive = no such curve, though single readings can be large; an effect the other way counts as inactive or inconclusive. Starred links: 1 amine or outer side, 2 acyl side, 3 side chain; linkers in the order of their positions; H or OH if unused. Positions of bridges follow the written chain, without caps; N, C: chain ends. Non-standard residues stand in square brackets, D forms with d. Residues, ends and D or L forms follow the SMILES beside them. Chains are numbered I, II in the order given. Actinocin(9to1) = Cc1c2oc3c(C)ccc(C(=O)[*:1])c3nc-2c(C(=O)[*:2])c(N)c1=O; NMeV = CN[C@H](C(=O)O)C(C)C; Sar = CNCC(=O)O

Chain of Thyrotropin receptor (Homo sapiens) (P16473 whole entry, looked up): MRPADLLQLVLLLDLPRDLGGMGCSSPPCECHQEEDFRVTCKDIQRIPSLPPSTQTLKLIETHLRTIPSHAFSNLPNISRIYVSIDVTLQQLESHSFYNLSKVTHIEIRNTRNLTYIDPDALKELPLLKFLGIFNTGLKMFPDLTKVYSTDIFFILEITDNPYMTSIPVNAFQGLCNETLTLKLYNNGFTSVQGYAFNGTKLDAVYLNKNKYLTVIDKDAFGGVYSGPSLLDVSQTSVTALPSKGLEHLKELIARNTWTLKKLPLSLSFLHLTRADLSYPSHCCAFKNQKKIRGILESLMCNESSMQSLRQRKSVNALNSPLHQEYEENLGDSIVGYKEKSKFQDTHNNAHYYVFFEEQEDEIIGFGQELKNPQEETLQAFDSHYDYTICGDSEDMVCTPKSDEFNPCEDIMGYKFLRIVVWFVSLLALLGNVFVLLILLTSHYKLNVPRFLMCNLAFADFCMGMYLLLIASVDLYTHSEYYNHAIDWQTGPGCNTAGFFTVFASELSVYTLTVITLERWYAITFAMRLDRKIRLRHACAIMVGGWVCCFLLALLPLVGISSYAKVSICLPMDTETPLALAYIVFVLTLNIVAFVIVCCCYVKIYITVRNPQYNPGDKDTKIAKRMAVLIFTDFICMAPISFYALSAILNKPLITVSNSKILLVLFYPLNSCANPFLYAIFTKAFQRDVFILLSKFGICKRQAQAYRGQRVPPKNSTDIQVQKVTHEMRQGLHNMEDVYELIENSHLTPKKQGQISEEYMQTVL
Chain of Androgen receptor (Homo sapiens) (P10275 whole entry, looked up): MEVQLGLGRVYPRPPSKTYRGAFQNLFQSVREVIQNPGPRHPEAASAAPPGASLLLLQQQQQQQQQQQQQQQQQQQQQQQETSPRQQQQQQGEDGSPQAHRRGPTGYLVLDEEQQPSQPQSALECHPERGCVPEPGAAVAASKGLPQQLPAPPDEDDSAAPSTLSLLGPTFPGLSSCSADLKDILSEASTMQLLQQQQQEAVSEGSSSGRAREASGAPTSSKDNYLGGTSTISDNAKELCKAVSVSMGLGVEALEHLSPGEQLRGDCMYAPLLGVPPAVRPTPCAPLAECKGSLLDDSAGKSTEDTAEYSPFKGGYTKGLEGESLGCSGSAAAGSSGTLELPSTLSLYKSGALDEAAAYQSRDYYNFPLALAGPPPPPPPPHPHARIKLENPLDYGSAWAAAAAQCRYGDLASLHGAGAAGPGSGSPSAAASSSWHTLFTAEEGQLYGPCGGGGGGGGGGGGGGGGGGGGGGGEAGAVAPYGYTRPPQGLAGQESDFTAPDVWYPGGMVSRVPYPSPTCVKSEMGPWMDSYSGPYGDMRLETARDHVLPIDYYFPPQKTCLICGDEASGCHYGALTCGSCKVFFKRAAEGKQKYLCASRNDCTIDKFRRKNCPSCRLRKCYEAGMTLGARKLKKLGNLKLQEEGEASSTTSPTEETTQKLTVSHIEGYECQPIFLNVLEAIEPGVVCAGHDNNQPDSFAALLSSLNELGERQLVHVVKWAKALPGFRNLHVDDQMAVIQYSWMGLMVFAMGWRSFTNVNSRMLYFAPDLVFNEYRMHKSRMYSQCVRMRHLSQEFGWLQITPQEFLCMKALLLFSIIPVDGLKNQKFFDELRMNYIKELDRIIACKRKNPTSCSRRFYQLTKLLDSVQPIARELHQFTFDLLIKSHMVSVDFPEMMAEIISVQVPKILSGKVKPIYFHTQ
Chain of Estrogen receptor (Homo sapiens) (P03372 whole entry, looked up): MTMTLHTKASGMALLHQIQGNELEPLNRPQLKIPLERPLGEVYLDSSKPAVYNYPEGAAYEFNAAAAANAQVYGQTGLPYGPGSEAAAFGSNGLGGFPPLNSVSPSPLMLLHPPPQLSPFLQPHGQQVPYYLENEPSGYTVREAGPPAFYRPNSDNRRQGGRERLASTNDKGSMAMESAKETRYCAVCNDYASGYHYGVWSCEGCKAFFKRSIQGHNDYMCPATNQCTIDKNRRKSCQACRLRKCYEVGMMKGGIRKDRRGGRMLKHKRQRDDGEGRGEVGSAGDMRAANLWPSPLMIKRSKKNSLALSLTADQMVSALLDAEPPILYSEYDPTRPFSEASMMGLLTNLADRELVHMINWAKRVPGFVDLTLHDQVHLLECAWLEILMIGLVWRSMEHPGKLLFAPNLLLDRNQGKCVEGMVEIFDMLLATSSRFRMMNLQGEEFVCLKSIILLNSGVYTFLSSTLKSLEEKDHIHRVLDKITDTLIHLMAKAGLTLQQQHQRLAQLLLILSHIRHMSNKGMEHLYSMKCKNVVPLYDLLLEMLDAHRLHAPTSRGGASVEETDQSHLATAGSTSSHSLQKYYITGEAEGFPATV
Chain of Estrogen receptor beta (Homo sapiens) (Q92731 whole entry, looked up): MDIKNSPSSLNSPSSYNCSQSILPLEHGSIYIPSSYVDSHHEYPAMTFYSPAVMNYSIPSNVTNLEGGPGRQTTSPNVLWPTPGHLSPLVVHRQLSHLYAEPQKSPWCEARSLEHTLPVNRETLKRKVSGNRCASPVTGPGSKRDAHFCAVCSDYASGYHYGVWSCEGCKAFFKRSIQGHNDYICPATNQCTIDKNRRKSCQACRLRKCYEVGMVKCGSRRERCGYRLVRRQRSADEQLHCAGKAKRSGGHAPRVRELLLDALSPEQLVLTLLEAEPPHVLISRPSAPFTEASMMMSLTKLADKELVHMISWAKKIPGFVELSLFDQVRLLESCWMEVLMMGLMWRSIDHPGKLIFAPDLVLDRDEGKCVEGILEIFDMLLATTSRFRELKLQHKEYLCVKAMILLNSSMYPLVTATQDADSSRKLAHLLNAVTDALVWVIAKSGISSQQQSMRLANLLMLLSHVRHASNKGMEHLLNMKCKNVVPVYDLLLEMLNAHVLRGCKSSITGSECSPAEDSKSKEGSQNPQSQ

As to `CCCOC(=O)c1cc(O)c(O)c(O)c1`, the compound was classed as inactive in experiment [1]. Also, the Potency result in [2], in experiment [3], in [4], in experiment [5], in experiment [6] and in experiment [7] was “inactive” throughout.

Regarding `C/C=C/c1ccc(OCC)c(O)c1`, the call in experiment [1] was inactive. Moreover, the Potency result in experiment [2], in experiment [3], in [4], in [6], in experiment [7] and in [8] was “inactive” throughout.

For the compound `Oc1c(Cl)cc(Cl)c(Cl)c1Cc1c(O)c(Cl)cc(Cl)c1Cl`, the call in [1] was inactive. Further, the Potency in experiment [2] is 8.61 µM (active) and 9.69 µM (active) and 9.44 µM (active); in experiment [3] it was 60.9 µM (active) and 30.6 µM (active); in [4] it was 48.4 µM (active) and 34.4 µM (active) and inactive; in experiment [8] it was 13.3 µM (active). Further, the Potency entry in [9], in experiment [6] and in experiment [7] was “inactive” each time.

For the compound `CCCCC(CC)COC(=O)CC(C(=O)OCC(CC)CCCC)S(=O)(=O)O` (stereo not drawn), in experiment [1], the result was inactive. Moreover, the Potency result in experiment [2], in [5] and in experiment [8] was “inactive” throughout. Besides, the Potency was 26.3 µM (active) and 30.6 µM (active) in [3]; 29.5 µM (active) and 27.3 µM (active) in experiment [4].

On to `Nc1nc(=S)c2[nH]cnc2[nH]1`, for which the result in [1] was inactive. Also, the Potency result in [2], in experiment [9], in [5], in [7] and in experiment [8] was “inactive” in each case. Besides, the Potency in [3] is 3.06 µM (active) and 2.98 µM (active).

`CCCCOCCOC(=O)c1ccccc1C(=O)OCCOCCCC`: the result in experiment [1] was inactive. Besides, the Potency entry in experiment [2], in experiment [3], in [4], in experiment [5], in experiment [6] and in experiment [8] was “inactive” throughout.

With `CNCCC(Oc1ccc(C(F)(F)F)cc1)c1ccccc1` (stereo not drawn), the compound was called inactive in [1]. For the same compound, the Potency in [2] is 53.8 µM (active) and 26.6 µM (active); in [3] it was 26.9 µM (active) and 13.3 µM (active); in [4], 24 µM (active) and 11.9 µM (active); in [7], 67.7 µM (active) and inactive. In addition, the Potency entry in [8] was “inactive”.

As for `CC(C)CCCCCCc1ccc(O)cc1`, the outcome in experiment [1] was inactive. The Potency in [2] is 27.8 µM (active) and inactive; in experiment [3], 3.92 µM (active) and 61.1 µM (active); in [4], 5.54 µM (active) and inactive; in experiment [5], 15.6 µM (active) and 27.3 µM (active); in [8], 27.8 µM (active) and inactive.

Regarding `CCCCCC(=O)O[C@]1(C(C)=O)CC[C@H]2[C@@H]3CCC4=CC(=O)CC[C@]4(C)[C@H]3CC[C@@]21C`, the outcome in experiment [1] was inactive. For the same compound, in [2], the Potency was 60.7 µM (active) and 29.8 µM (active). In addition, the Potency result in [3], in [4], in experiment [5], in experiment [6] and in experiment [8] was “inactive” in each case.

As for `Cc1c2oc3c(C)ccc(C(=O)N[C@@H]4C(=O)N[C@H](C(C)C)C(=O)N5CCC[C@H]5C(=O)N(C)CC(=O)N(C)[C@@H](C(C)C)C(=O)O[C@@H]4C)c3nc-2c(C(=O)N[C@@H]2C(=O)N[C@H](C(C)C)C(=O)N3CCC[C@H]3C(=O)N(C)CC(=O)N(C)[C@@H](C(C)C)C(=O)O[C@@H]2C)c(N)c1=O` (I: T[dV]P[Sar][NMeV] / II: T[dV]P[Sar][NMeV]; ester I:1-I:C, II:1-II:C; linker I:N-II:N via Actinocin(9to1)), the result in [1] was inactive. For the same compound, the Potency in experiment [2] was 10.6 µM (active); in experiment [8], 26.6 µM (active) and 10.6 µM (active). In addition, the Potency result in [3], in experiment [9], in experiment [4] and in experiment [5] was “inactive” throughout.

As to `Oc1ccc(Cl)cc1Cc1cc(Cl)ccc1O`, the result in [1] was inactive. The Potency in [2] was 39.3 µM (active) and 27.3 µM (active) and 29.8 µM (active); in experiment [3], 49.4 µM (active) and 48.6 µM (active) and 18.8 µM (active); in experiment [4] it was 27.8 µM (active) and 27.3 µM (active); in [8], 43.3 µM (active). Moreover, the Potency entry in experiment [9], in [5], in [6] and in experiment [7] was “inactive” throughout.

As to `CC(=O)Nc1ccc(C(=O)CCl)cc1`, the call in experiment [1] was inactive. In experiment [2], the Potency was 54.5 µM (active). The Potency result in [3], in experiment [9], in experiment [4], in experiment [6], in experiment [7] and in experiment [8] was “inactive” in each case.

`Clc1ccc2c(c1)C(N1CCNCC1)=Nc1ccccc1O2`: the compound was classed as inactive in experiment [1]. Also, the Potency in experiment [2] is 61.1 µM (active) and 29.8 µM (active); in experiment [3], 30.6 µM (active) and 23.7 µM (active). Further, the Potency entry in experiment [4], in experiment [5], in experiment [6], in experiment [7] and in experiment [8] was “inactive” each time.

Regarding `C=C(C)C(=O)O`, in experiment [1], the outcome was inactive. In addition, the Potency entry in experiment [2], in [3], in experiment [4], in [5] and in experiment [8] was “inactive” throughout.

For the compound `CCC(CO)(CO)COCC(CC)(CO)CO`, the compound was called inactive in experiment [1]. For the same compound, the Potency entry in experiment [2], in experiment [3], in [4], in experiment [6], in experiment [7] and in experiment [8] was “inactive” in each case.

With `O=C(O)c1cc(Cl)cc(Cl)c1`, the call in [1] was inactive. The Potency entry in experiment [2], in [3], in [4], in [5], in experiment [7] and in [8] was “inactive” in each case.

For `O=C(Cl)c1cccc(C(=O)Cl)c1`, the outcome in experiment [1] was inactive. Besides, the Potency result in experiment [2], in experiment [3], in experiment [4], in [6], in [7] and in [8] was “inactive” in each case.

For `N[C@@H]1CONC1=O`, in experiment [1], the compound was called inactive. The Potency result in experiment [2], in experiment [3], in experiment [4], in [7] and in experiment [8] was “inactive” throughout.

As to `O=C(O)CCc1ccccc1`, the compound was classed as inactive in [1]. Moreover, the Potency result in [2], in [3], in experiment [4], in experiment [6], in [7] and in experiment [8] was “inactive” in each case.

On to `Cc1occc(=O)c1OC(=O)C(C)C`, for which the result in [1] was inactive. The Potency entry in experiment [2], in experiment [3], in experiment [4], in experiment [6], in experiment [7] and in experiment [8] was “inactive” in each case.

As for `CCC(=O)/C=C/C1C(C)=CCCC1(C)C` (stereo not drawn), in experiment [1], the call was inactive. The Potency result in experiment [2], in experiment [3], in experiment [4], in [7] and in experiment [8] was “inactive” each time.

With `COc1nc(C)nc(Cl)c1NC1=NCCN1`, the result in [1] was inactive. Further, the Potency result in [2], in [3], in experiment [4], in [5], in experiment [7] and in experiment [8] was “inactive” throughout.

Take `O=C1NCC2(CCN(CCc3ccccc3)CC2)O1`: in [1], the compound was classed as inactive. The Potency entry in experiment [2], in [3], in experiment [4], in experiment [5], in experiment [6] and in experiment [7] was “inactive” throughout. Besides, the Potency entry in [8] is “inactive”.

On to `Cc1scc2c1N(C(=O)CN1CCN(C)CC1)c1ccccc1NC2=O`, for which the result in experiment [1] was inactive. Also, the Potency result in experiment [2], in experiment [3], in experiment [4], in experiment [5], in [6] and in [7] was “inactive” each time. Also, in [8], the Potency entry was “inactive”.

Turning to `CCC(C)(C)C(=O)O[C@H]1C[C@@H](C)C=C2C=C[C@H](C)[C@H](CC[C@@H]3C[C@@H](O)CC(=O)O3)[C@H]21`, the outcome in experiment [1] was inactive. In addition, the Potency result in experiment [2], in experiment [5], in [7] and in [8] was “inactive” throughout. Besides, the Potency in experiment [3] was 27.3 µM (active) and 13.3 µM (active); in [4], 11.9 µM (active).

For the compound `CC(=O)OCCOCCOCCOC(C)=O`, the result in [1] was inactive. In addition, the Potency result in experiment [2], in experiment [3], in experiment [4], in experiment [5], in [7] and in experiment [8] was “inactive” throughout.
